Source: PubChem BioAssay AID463173 (ICCB-Longwood Screening Facility, Harvard Medical School, 2010)
Screen size: about 52,000 compounds; about 1,700 (3.3%) were called active. No stated cut-off is given here; in the data, active means survival mostly below about 52% (no sharp cut-off); inactive means mostly above about 56%. The list comes from a sample in which actives are over-represented; it also holds similar structures and randomly drawn compounds.

Each compound was assayed on Wild type (assay: growth inhibition of S. aureus wild type versus tarO mutant, primary screen, teichoic acid synthesis inhibitors, RN4220, OD600 (AID 463173)). Details: S. aureus RN4220 wild type/DeltatarO growth, OD600, 18 h, hits give low values, screened at 18.75 µg/mL (by protocol).

| SMILES | survival |
| --- | --- |
| Cc1ccc(CN2CCC(CNC(=O)Nc3ccc(C)c(C)c3)C2)cc1 (stereo not given) | 94% (inactive) |
| CCOC(=O)c1c(C)oc2c1cc(NS(=O)(=O)c1ccc(C)cc1)c1ccccc12 | 86% (inactive) |
| Cc1ccc(CNC(=O)c2cc(S(=O)(=O)N3CCCCCC3)cn2C)cc1 | 81% (inactive) |
| Cc1ccc(Nc2ncccc2C(=O)NC2CCCCC2)cc1 | 110% (inactive) |
| O=c1c(NCc2ccccc2Cl)nccn1-c1ccccc1 | -1% (active) |
| CCOC(=O)c1c(SCC(=O)Nc2nc3ccccc3s2)nc(=O)[nH]c1C | 1% (active) |
| CCN(CC)S(=O)(=O)c1ccc2c(c1)N(CC(=O)NCc1ccccc1)C(=O)C1CCCCN21 (stereo not given) | 102% (inactive) |
| Cc1cc(C)cc(OC(C)C(=O)Nc2c(C(=O)c3ccccc3)oc3ccccc23)c1 (stereo not given) | -1% (active) |
| Cc1ccc(NC(=O)c2cc(-c3ccc4c(c3)OCO4)on2)cc1 | 105% (inactive) |
| Cc1ccc(NS(=O)(=O)c2ccc3c(c2)NC(=O)CCS3)cc1C | 63% (inactive) |
| CCCNC(=O)c1ccc2nc(CCc3ccccc3)oc2c1 | 73% (inactive) |
| Cc1ccc(NC(=O)CN2C(=O)c3ccccc3Sc3ccc(C(=O)N4CCOCC4)cc32)c(Cl)c1 | -6% (active) |
| CCN(CC)CCNC(=O)c1[nH]c2ccccc2c1Sc1ccc(Cl)cc1 | 42% (inactive) |
| COc1cc(C(=O)Nc2ccc(OCc3cc(=O)n4ccc(C)cc4n3)cc2)cc(OC)c1OC | 0% (active) |
| CCOC(=O)C1CCCN(c2ncnc3c2nnn3C)C1 (stereo not given) | 121% (inactive) |
| CC(=O)c1ccc(NC(=O)COCc2cc(-c3ccco3)on2)cc1 | 129% (inactive) |
| Cc1cccc(OCCCn2c(CCNC(=O)C(C)(C)C)nc3ccccc32)c1 | 84% (inactive) |
| CCOC(=O)c1ccccc1NC(=O)CSc1ncc(CO)n1Cc1ccc(C)cc1 | 90% (inactive) |
| COC(=O)c1ccccc1NC(=O)c1c(C)oc2ncn(C)c(=O)c12 | 95% (inactive) |
| Cc1cc(C)c2oc(-c3cccc(NC(=O)c4ccc(Br)o4)c3)nc2c1 | 45% (inactive) |
| Cc1ccc(Nc2c3c(nc4ccccc24)CCC3)cc1F | 2% (active) |
| COc1cc(OC)c(NC(=O)c2c(C)oc3ncn(C)c(=O)c23)cc1Cl | 88% (inactive) |
| COCCNC(=O)Cn1cc(/C=C(\C#N)C(N)=O)c2ccccc21 | 114% (inactive) |

| SMILES | survival |
| --- | --- |
| CCCCn1c(SCC(=O)NCCCOC)nc2c(sc3ccccc32)c1=O | 133% (inactive) |
| Cc1ccc(CN2C(=O)C(O)(c3c[nH]c4ccccc34)c3cc(Cl)ccc32)cc1 (stereo not given) | -11% (active) |
| Cc1ccc(C(=O)NCCc2csc(-c3cccc(F)c3)n2)cc1C | 78% (inactive) |
| Cc1c(C(=O)Nc2ccccc2Br)oc2ccc(S(=O)(=O)N3CCCCCC3)cc12 | 83% (inactive) |
| CCOC(=O)c1cccc(NC(=O)C2(S(=O)(=O)c3ccc(C)cc3)CC2)c1 | 84% (inactive) |
| CCCNC(=O)Cn1ncc2c3ccccc3n(CCC)c2c1=O | 133% (inactive) |
| Cc1cc(C)cc(NS(=O)(=O)c2ccc3[nH]cc(C(=O)NC4CCCCC4)c(=O)c3c2)c1 | 27% (inactive) |
| CCOc1ccc(CCNC(=O)c2cc3cc4cc(OC)ccc4nc3s2)cc1OCC | 117% (inactive) |
| Cc1ccc(OCCn2c(CCNC(=O)C3CCCCC3)nc3ccccc32)cc1 | 65% (inactive) |
| Cc1ccc(C(=O)NC2CC3CCCC(C2)N3C(=O)NC2CCCCC2)cc1 (stereo not given) | 101% (inactive) |
| O=C(CSC1=Nc2ccccc2C2=NC(Cc3ccccc3)C(=O)N12)Nc1cccc(Cl)c1 (stereo not given) | 76% (inactive) |
| CC(C)c1cc2cc(/C=C/C(=O)O)c(O)cc2o1 | 39% (inactive) |
| Cc1cccc(NC(=O)c2ccc3c(c2)CCN3S(=O)(=O)c2ccccc2)c1C | 84% (inactive) |
| Cc1ccc(/C=C/c2nc3ccccc3n2S(=O)(=O)c2ccc(Br)cc2)cc1 | 70% (inactive) |
| CCc1ccccc1NC(=O)Cn1cc(S(=O)(=O)N2CCCC2)c(S(=O)(=O)N2CCCC2)c1 | 68% (inactive) |
| Cc1ccc(NCc2cc3cc4c(cc3n(CC(=O)Nc3ccc(C)cc3)c2=O)OCCO4)cc1 | 0% (active) |
| COc1ccc(-c2cc(C(F)(F)F)nc(NCc3ccc(F)cc3)n2)cc1 | -5% (active) |
| O=S(=O)(Nc1ccc2oc3c(c2c1)CCCC3)c1cc(Cl)ccc1Cl | 46% (inactive) |
| Cc1cccc(N2CCCC2=Nc2ccc(Br)cc2C#N)c1 | 116% (inactive) |
| CCCCn1c(SCc2ccccc2C#N)nc2c(sc3ccccc32)c1=O | 14% (active) |
| Cc1cccc(NC(=O)N2CCC(CN3CCc4ccccc4C3)CC2)c1C | -4% (active) |
| CCOC(=O)c1c(C)[nH]c(C)c1S(=O)(=O)NCC(=O)Nc1cc(C)ccc1OC | 75% (inactive) |
| Cc1nnc(SCc2nc(-c3ccc(Cl)cc3)no2)n1-c1ccc(F)cc1 | 100% (inactive) |

| SMILES | survival |
| --- | --- |
| NC(=O)/C=C/C(=O)Nc1ccc2c(c1)OCO2 | 89% (inactive) |
| CCOc1ccccc1NS(=O)(=O)c1ccc2c(c1)oc(=O)n2C | 82% (inactive) |
| CCOc1ccc(C(=O)N(C)CC2COc3ccccc3O2)cc1 (stereo not given) | 98% (inactive) |
| O=C1CN(C(=O)c2ccccc2C(F)(F)F)C(c2ccccc2)c2cc(F)ccc2N1 (stereo not given) | 66% (inactive) |
| O=C(c1ccccc1)n1nc(-c2ccc(Cl)cc2)nc1NCc1ccco1 | 25% (active) |
| COc1ccc(CNC(=O)CSc2ncc3c(n2)-c2ccc(Cl)cc2N(Cc2ccccc2)S3(=O)=O)cc1 | 22% (inactive) |
| COc1ccc2cc(C(=O)NCc3ccc4c(c3)CCN4C(=O)c3ccc(F)cc3)[nH]c2c1 | 68% (inactive) |
| CCOc1cc(C2CC(=O)Nc3c2c(C)nn3-c2nc(C)cc(C)n2)ccc1O (stereo not given) | 83% (inactive) |
| CCOC(=O)C1CCCN(C(=O)c2ccc(-n3ccc4ccccc43)s2)C1 (stereo not given) | -3% (active) |
| O=C(CCS(=O)(=O)c1ccccc1)N(Cc1cccnc1)c1nc2ccc(F)cc2s1 | 124% (inactive) |
| CC(C)OC(=O)Cn1c(C2CC2)nc2ccccc2c1=O | 115% (inactive) |
| Cc1ccc(C(NC(=O)Cc2cccs2)C(=O)Nc2ccc(C(C)C)cc2)cc1 (stereo not given) | 82% (inactive) |
| Clc1ccc(-c2nnn3c2nc(NC2CCCCC2)c2ccccc23)cc1 | 57% (inactive) |
| CCOC(=O)c1cnc2c(ccc3ccccc32)c1Nc1ccc(Cl)cc1 | 30% (inactive) |
| Cn1nnc2c(N3CCN(c4ccc(F)cc4)CC3)ncnc21 | 80% (inactive) |
| CCOC(=O)CSc1ncnc2c1c(-c1ccccc1)cn2-c1ccc(OC)cc1 | 75% (inactive) |
| CC(C)(C)OC(=O)N1CCC(c2c(C(=O)NC3CCN(Cc4ccccc4)CC3)cnn2-c2cccc(F)c2)CC1 | 76% (inactive) |
| COc1cc(OC)c(NC(=O)c2cn(C3CCCC3)c(=O)c3c2c2ccccc2n3C)cc1Cl | 80% (inactive) |
| COc1cccc(C(=O)c2cn(CC(=O)NCCc3ccccc3)c3nc(C)ccc3c2=O)c1 | 64% (inactive) |
| COCCCNC(=O)CSc1nc2cc3c(cc2c(=O)n1CCCC(=O)NCc1ccc(OC)cc1)OCO3 | 70% (inactive) |
| CCN(CC)C(=O)CSc1nsc(SCC(=O)N(CC)CC)c1C#N | 102% (inactive) |
| COC(=O)c1ccc(CSc2nc3c([nH]c4ccccc43)c(=O)n2-c2cc(C)cc(C)c2)o1 | 0% (active) |
| Cc1ccc(C)c(N2CCN(C(=O)C3CCN(S(=O)(=O)c4cn(C)cn4)CC3)CC2)c1 | 75% (inactive) |

| SMILES | survival |
| --- | --- |
| CCOc1ccc(C(=O)/C=C/c2cn(CC(O)CN3CCCCCC3)c3ccccc23)cc1 (stereo not given) | 26% (active) |
| COC(=O)c1c(NC(=O)CS(=O)(=O)c2ccc(C)cc2)sc2c1CCCCC2 | 67% (inactive) |
| COc1cccc(NC(=O)N(Cc2cn(C)c3ccccc23)C2CCCCC2)c1 | 0% (active) |
| Cc1ccccc1Cn1c(CN2CCC(C(=O)NCCc3ccccc3)CC2)cc2ccccc21 | 110% (inactive) |
| CC1CCN(S(=O)(=O)c2ccc3c(c2)oc(=O)n3CC(=O)O)CC1 | -3% (active) |
| CCc1nn2c(=O)cc(COC(=O)C3CCCCC3)nc2s1 | 72% (inactive) |
| CCOC(=O)c1cc(C(C)(C)C)oc1CN | 95% (inactive) |
| CCSc1nc2ccccc2c(OCc2ccc(Cl)cc2)c1C(=O)OC | 88% (inactive) |
| COCCn1c(SCC(=O)c2c[nH]c3ccccc23)nc2cc(C(=O)NCC(C)C)ccc2c1=O | 73% (inactive) |
| O=C(NCCCO)c1cc2sc3ccccc3c2s1 | 103% (inactive) |
| CCOc1cc(C2CC(=O)Nc3cc4c(cc32)OCCO4)ccc1O (stereo not given) | 78% (inactive) |
| COc1ccc(NC(=O)CSc2nnc(NC(=O)NC3CCCCC3)s2)cc1OC | 65% (inactive) |
| CC1=C(c2ccc(C)c(C)c2)S(=O)(=O)N=C1N1CCC(C(=O)N2CCC(C)CC2)CC1 | 81% (inactive) |
| O=S(=O)(Nc1ccc(Br)cc1)c1ccc2nc(-c3ccccc3)[nH]c2c1 | -3% (active) |
| O=C(COc1ccccc1)Nc1ccc2nc(SCCOc3ccccc3)sc2c1 | 94% (inactive) |
| COc1ccc(N2CCN(Cc3nnc(-c4ccc5c(c4)OCO5)o3)CC2)cc1 | 81% (inactive) |
| CN(Cc1ccccc1)S(=O)(=O)c1ccc(F)c(C(=O)Nc2cc(Cl)cc(Cl)c2)c1 | 76% (inactive) |
| COc1ccc(CNC(=O)c2cc(Nc3ccc(C)cc3C)nc3ccccc23)cc1 | 91% (inactive) |
| O=C(CSc1ncc2c(n1)-c1ccccc1N(Cc1ccc(F)cc1)S2(=O)=O)NCCc1ccccc1 | 73% (inactive) |
| Cc1cccc(C)c1OCCn1c(C2CC(=O)N(c3cccc(Cl)c3)C2)nc2ccccc21 (stereo not given) | 84% (inactive) |
| CC(C)(C)c1ccc(OCCCC(=O)N2CCOCC2)cc1 | 102% (inactive) |
